# Source: paper PMC8384837, “Expanding the binding specificity for RNA recognition by a PUF domain”
# Key:
# Test in all cases: yeast three-hybrid, YBZ-1, SC-Leu-His + 0.5 mM 3-AT, 4 days
# Details in all cases: tags: N-Gal4 AD-HA kept; label: inside an RPR1-promoter hybrid RNA with tandem MS2 sites; ssRNA
# PUM1 PUF domain R7-RRH = PUM1 PUF domain R7-RRH (Homo sapiens, UniProt Q14671 828-1176, S1079R;N1080R;E1083H)
# Summary of the method: (§1)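 Matching RNA elements and Pumilio-1 PUF domain libraries, randomized at the three base-contacting residues of every repeat, were co-expressed from a centromeric plasmid in strain YBZ-1 (LexA–MS2 coat fusion, HIS3 reporter). The repeat regions were PCR-amplified and Illumina-sequenced from cells grown four days on SC-Leu (input) or SC-Leu-His + 0.5 mM 3-AT (selection). The interaction score is the log change in variant frequency from input to selection. It is computed in log2, with a pseudocount of 1 for absent variants.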
# PUM1 PUF domain R7-ISS = PUM1 PUF domain R7-ISS (Homo sapiens, UniProt Q14671 828-1176, S1079I;N1080S;E1083S)
# Summary of the method: as §1
# PUM1 PUF domain R5-LHD = PUM1 PUF domain R5-LHD (Homo sapiens, UniProt Q14671 828-1176, C1007L;R1008H;Q1011D)
# Summary of the method: as §1
# PUM1 PUF domain R4-SRG = PUM1 PUF domain R4-SRG (Homo sapiens, UniProt Q14671 828-1176, N971S;H972R;Q975G)
# Summary of the method: as §1
# PUM1 PUF domain R4-FNM = PUM1 PUF domain R4-FNM (Homo sapiens, UniProt Q14671 828-1176, N971F;H972N;Q975M)
# Summary of the method: as §1
# PUM1 PUF domain R6-VFK = target: T1, PUM1 PUF domain R6-VFK (Homo sapiens, UniProt Q14671 828-1176, N1043V;Y1044F;Q1047K)
# T1 sequence: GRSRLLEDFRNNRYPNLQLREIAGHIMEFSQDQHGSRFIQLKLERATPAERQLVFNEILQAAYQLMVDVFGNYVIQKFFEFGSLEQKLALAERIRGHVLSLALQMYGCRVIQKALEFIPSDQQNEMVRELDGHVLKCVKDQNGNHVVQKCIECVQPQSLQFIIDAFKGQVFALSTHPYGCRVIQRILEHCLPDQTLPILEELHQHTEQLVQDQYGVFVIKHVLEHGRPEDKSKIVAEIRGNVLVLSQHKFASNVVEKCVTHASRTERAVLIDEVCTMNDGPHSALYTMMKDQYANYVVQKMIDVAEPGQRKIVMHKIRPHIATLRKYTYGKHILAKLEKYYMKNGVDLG
# Summary of the method: as §1
# PUM1 PUF domain R8-PWI = PUM1 PUF domain R8-PWI (Homo sapiens, UniProt Q14671 828-1176, N1122P;Y1123W;Q1126I)
# Summary of the method: as §1
# PUM1 PUF domain R3-SCP = PUM1 PUF domain R3-SCP (Homo sapiens, UniProt Q14671 828-1176, C935S;R936C;Q939P)
# Summary of the method: as §1
# PUM1 PUF domain R3-RVN = PUM1 PUF domain R3-RVN (Homo sapiens, UniProt Q14671 828-1176, C935R;R936V;Q939N)
# Summary of the method: as §1
# PUM1 PUF domain R3-FRR = PUM1 PUF domain R3-FRR (Homo sapiens, UniProt Q14671 828-1176, C935F;Q939R)
# Summary of the method: as §1
# PUM1 PUF domain R3-GIR = PUM1 PUF domain R3-GIR (Homo sapiens, UniProt Q14671 828-1176, C935G;R936I;Q939R)
# Summary of the method: as §1
# PUM1 PUF domain R3-RPD = PUM1 PUF domain R3-RPD (Homo sapiens, UniProt Q14671 828-1176, C935R;R936P;Q939D)
# Summary of the method: as §1
# PUM1 PUF domain R2-PFQ = PUM1 PUF domain R2-PFQ (Homo sapiens, UniProt Q14671 828-1176, N899P;Y900F)
# Summary of the method: as §1
sequence,measurement,setting,value
GGCUAGAACUAGUGGAUCCCCCGGCGCCCGGCGGCUCGAGCCCGGGUAAGUUUAAAUAGUCUGCAUGCCGCCGGGCGCCAUGCCUGCAGGUCGACUCUAGAAAACAUG,binding signal,PUM1 PUF domain R7-RRH,5.13 log2 enrichment (interaction score)
same,binding signal,PUM1 PUF domain R7-ISS,3.84 log2 enrichment (interaction score)
GGCUAGAACUAGUGGAUCCCCCGGCGCCCGGCGGCUCGAGCCCGGGUAAGUGUGAAUAGUCUGCAUGCCGCCGGGCGCCAUGCCUGCAGGUCGACUCUAGAAAACAUG,binding signal,PUM1 PUF domain R5-LHD,2.82 log2 enrichment (interaction score)
GGCUAGAACUAGUGGAUCCCCCGGCGCCCGGCGGCUCGAGCCCGGGUAAGUGUAUAUAGUCUGCAUGCCGCCGGGCGCCAUGCCUGCAGGUCGACUCUAGAAAACAUG,binding signal,PUM1 PUF domain R4-SRG,1.37 log2 enrichment (interaction score)
same,binding signal,PUM1 PUF domain R4-FNM,3.46 log2 enrichment (interaction score)
GGCUAGAACUAGUGGAUCCCCCGGCGCCCGGCGGCUCGAGCCCGGGUAAGUGCAAAUAGUCUGCAUGCCGCCGGGCGCCAUGCCUGCAGGUCGACUCUAGAAAACAUG,binding signal,PUM1 PUF domain R6-VFK,1.94 log2 enrichment (interaction score)
GGCUAGAACUAGUGGAUCCCCCGGCGCCCGGCGGCUCGAGCCCGGGUAAGUCUAAAUAGUCUGCAUGCCGCCGGGCGCCAUGCCUGCAGGUCGACUCUAGAAAACAUG,binding signal,PUM1 PUF domain R7-RRH,4.29 log2 enrichment (interaction score)
GGCUAGAACUAGUGGAUCCCCCGGCGCCCGGCGGCUCGAGCCCGGGUAAGCGUAAAUAGUCUGCAUGCCGCCGGGCGCCAUGCCUGCAGGUCGACUCUAGAAAACAUG,binding signal,PUM1 PUF domain R8-PWI,4.09 log2 enrichment (interaction score)
GGCUAGAACUAGUGGAUCCCCCGGCGCCCGGCGGCUCGAGCCCGGGUAAGUGUAAUUAGUCUGCAUGCCGCCGGGCGCCAUGCCUGCAGGUCGACUCUAGAAAACAUG,binding signal,PUM1 PUF domain R3-SCP,3.31 log2 enrichment (interaction score)
same,binding signal,PUM1 PUF domain R3-RVN,4.09 log2 enrichment (interaction score)
same,binding signal,PUM1 PUF domain R3-FRR,2.42 log2 enrichment (interaction score)
same,binding signal,PUM1 PUF domain R3-GIR,1.55 log2 enrichment (interaction score)
same,binding signal,PUM1 PUF domain R3-RPD,3.79 log2 enrichment (interaction score)
GGCUAGAACUAGUGGAUCCCCCGGCGCCCGGCGGCUCGAGCCCGGGUAAGUGUAAAAAGUCUGCAUGCCGCCGGGCGCCAUGCCUGCAGGUCGACUCUAGAAAACAUG,binding signal,PUM1 PUF domain R2-PFQ,4.24 log2 enrichment (interaction score)
